# In the library only some 3.6% were active in any assay of this set; here they are far more common.
# BoNT-A LC inh2: BoNT/A light chain protease inhibitors, primary screen, biochemical, flow cytometry, MLPCN library. AID 588499, 2011. multiplex microsphere protease substrate cleavage. Botulinum neurotoxin type A light chain protease (Clostridium botulinum A str. ATCC 3502). inhibition, % at 10 µM. actives 0.17% (n = 360,000); also: plate controls were buffer without enzyme for full effect and enzyme alone for no effect
# Autofluor counter: compound fluorescence in toxin protease inhibitor counterscreen; compound autofluorescence counterscreen, microsphere flow cytometry; stronger effect = higher value; fluorescence intensity (test concentration not listed); actives 3.1% (n = 360,000); in the data active = fluorescence intensity above about 16000; inconclusive = no clear call, values can overlap the other calls
# BoNT-F LC inh: BoNT/F light chain protease inhibitors, primary screen, biochemical, flow cytometry, MLPCN library; Multiplex microsphere protease cleavage assay; Botulinum neurotoxin type F light chain protease (Clostridium botulinum); inhibition, % at 10 µM; actives 0.22% (n = 360,000); in the data active = inhibition above about 35%, passing the limit was not always enough; inconclusive = no clear call, values can overlap the other calls; also: plate controls were buffer without enzyme for full effect and enzyme alone for no effect
# Anthrax LF prot: Bacillus anthracis LF protease inhibitors, primary screen, biochemical, multiplex microsphere, MLPCN library; Lethal factor (Bacillus anthracis), P15917; multiplex microsphere protease cleavage assay; inhibition, % at 10 µM; actives 0.12% (n = 360,000); also: plate controls were buffer without enzyme for full effect and enzyme alone for no effect
# MazF activator: activators of E. coli MazEF toxin-antitoxin RNase, primary screen, biochemical, fluorescence, uHTS; FAM/BHQ RNA-DNA oligo cleavage fluorescence, 5 h; activation, % at 20 µM; actives 0.32% (n = 350,000); in the data active = activation above about 50%
# Target sequence (P0AE70 whole entry, looked up): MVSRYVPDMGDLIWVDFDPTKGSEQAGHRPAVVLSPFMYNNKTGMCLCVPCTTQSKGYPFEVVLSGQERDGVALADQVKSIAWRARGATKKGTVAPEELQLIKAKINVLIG
# * marks the source's active call; other numbers are inactive results; ? = inconclusive; / = no result shown; + = active, no number. Rule as the data show it, unless noted: active = inhibition above about 30%; inconclusive = no clear call, values can overlap the other calls; inactive = below that.
SMILES,BoNT-A LC inh2,Autofluor counter,BoNT-F LC inh,Anthrax LF prot,MazF activator
O=C1c2ccccc2C(=O)N1CCSc1ccccc1,?,?,-5.0,?,2.6
O=C(COC(=O)C1CCC1)NCCc1ccc(Cl)cc1Cl,-1.9,5670,-2.6,-3.9,1.5
CC(C)NC(=S)N/N=C/c1sc(N2CCCCC2)nc1-c1cccs1,32.7*,4007,-12.8,7.9,-0.7
CC(C)(C)C(=O)COC(=O)c1ccc2c(c1)C(=O)N(Cc1ccco1)C2=O,-1.7,3703,8.4,8.9,-2.1
CCn1cc(C(=O)O)c(=O)c2cc(OC)ccc21,-14.1,19754*,-51.1,-13.3,13.6
CCC(=O)N1CCc2cc(S(=O)(=O)NC(C(=O)N3CCN(c4ccc(F)cc4)CC3)C(C)C)ccc21 (centres undefined),0.0,5325,-0.8,-0.8,2.7
COc1cc2c(cc1OC)CN(CC(=O)NC(=O)NCc1ccccc1)CC2,1.1,5799,-5.7,-3.9,6.9
Cc1ccc(OCC(=O)N(Cc2ccco2)c2c(N)n(Cc3ccccc3)c(=O)[nH]c2=O)cc1C,0.1,3323,9.4,3.6,-2.8
CCOC(=O)NC1(NC(C)C)Oc2ccccc2O1,-3.2,5640,-44.8,-5.8,-15.2
Cc1cc(C)c(C#N)c(OCC(=O)c2ccc(Br)cc2)n1,?,23283*,-0.2,1.4,-2.1
O=C(CSc1n[nH]c(-c2ccco2)n1)N1c2ccccc2Sc2ccccc21,1.6,22111*,2.3,-2.9,5.0
CC1=C(C(=O)NCc2ccccc2)C(c2ccccc2OCC(N)=O)NC(=O)N1 (centres undefined),-0.4,10262,0.5,2.0,3.7
O=S(=O)(NCc1nnc2c(C(F)(F)F)cc(Cl)cn12)c1ccccc1,1.3,5018,-1.6,-2.3,4.6
CCOc1cc2c(cc1/C=C/c1noc(C)c1[N+](=O)[O-])OC(C)C2 (centres undefined),15.4,11411,26.7,4.5,370.5*
Cc1cc(=O)[nH]c(SCCOc2ccc3c(c2)CCC3)n1,0.2,9691,4.8,-0.2,-0.8
Cc1ccc(C)c(S(=O)(=O)N2CCN(CC(=O)Nc3ccc4c(c3)OCCO4)CC2)c1,-1.4,24103*,-2.5,3.3,4.5
O=C(NC1CCCC1)C1CCN(C(=O)NCc2ccccc2)CC1,-1.8,3349,-6.0,0.9,2.8
Cn1c(=O)c2c(nc(CN3CCCCC3)n2CCc2ccccc2)n(C)c1=O,0.1,2121,6.7,-1.6,8.3
COc1ccc(CCNC(=O)c2cccc(-n3cnnn3)c2)cc1,0.2,3683,-2.2,-4.8,-4.5
CCC(=O)Nc1sccc1C(=O)OC,?,22995*,-1.0,-7.9,4.5
CCOC(=O)NC1(C(F)(F)F)C(=O)N(Cc2ccccc2)C2=C1C(=O)CC(C)(C)C2 (centres undefined),-3.7,25964*,-8.2,-3.6,0.6
CCCc1nnc(NC(=O)CCC(=O)N2CCN(c3ccccc3)CC2)s1,-0.9,5819,-8.2,-2.7,-19.0
Cc1c(C(=O)N/N=C/c2ccncc2)nnn1-c1nonc1N,-0.4,5245,7.9,5.1,-0.1
Cc1cc(C)n(-c2nc(N(c3ccccc3)c3ccccc3)nc(-n3nc(C)cc3C)n2)n1,-6.9,17611*,-5.2,-1.6,-15.2
O=C(NNC(=O)C1COc2ccccc2O1)c1ccccc1 (centres undefined),1.0,22774*,-3.9,-1.9,-2.8
SMILES,BoNT-A LC inh2,Autofluor counter,BoNT-F LC inh,Anthrax LF prot,MazF activator
CCN1CCN(S(=O)(=O)c2cccc([N+](=O)[O-])c2)CC1,0.4,3152,0.2,-0.3,14.4
Cn1cc(Cl)c(C(=O)N/N=C/c2ccc3c4c(cccc24)CC3)n1,3.4,4230,1.2,-0.1,67.6*
COc1ccccc1NCCC(=O)OCC(=O)Nc1ccccc1F,2.2,8775,0.3,6.6,-2.9
CCn1c(NCc2ccccn2)nc2c1c(=O)n(C)c(=O)n2C,-0.8,16824*,-0.8,1.2,0.6
Cn1c(CS(=O)Cc2c(Cl)cccc2Cl)nnc1SCc1c(Cl)cccc1Cl (centres undefined),-0.6,16613*,-1.4,-1.9,-0.3
CCC(C)NC(=O)C(Cc1ccccc1)NS(=O)(=O)c1ccc2c(c1)CCC(=O)N2 (centres undefined),1.6,6284,-3.3,1.9,8.8
CC1CN(C(=O)C(c2ccccc2)c2ccccc2)CC(C)O1 (centres undefined),-5.8,25891*,-8.0,-5.4,3.6

# Assay outcomes (PubChem)
